Results as given in PubChem BioAssay AID588675 (Johns Hopkins Ion Channel Center, 2011).
About 1,900 (0.61%) of roughly 310,000 compounds were called active.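 The calls were made as follows: active = plate-corrected calcium response at least 3 library SD above typical, normal starting fluorescence, not activating the receptor alone; inactive = the rest.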 Only a selection was taken, and actives are over-represented in it overall.

Each molecule was assayed against Mas-related G-protein coupled receptor member X1 (Homo sapiens) (UniProt Q96LB2) (assay: positive allosteric modulators of MrgX1, primary screen, HEK293 cells, Fluo-4 calcium flux (AID 588675;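 also: compound read alongside a low EC10 to EC30 dose of BAM8-22 agonist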;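 as to B-score: peak minus trough fluorescence over baseline measured at the second addition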)). Conditions: MrgX1-HEK293, Fluo-4 calcium flux, FDSS, at 10 µM; active compounds read high.
Mas-related G-protein coupled receptor member X1 (Homo sapiens), sequence (Q96LB2 whole entry, looked up): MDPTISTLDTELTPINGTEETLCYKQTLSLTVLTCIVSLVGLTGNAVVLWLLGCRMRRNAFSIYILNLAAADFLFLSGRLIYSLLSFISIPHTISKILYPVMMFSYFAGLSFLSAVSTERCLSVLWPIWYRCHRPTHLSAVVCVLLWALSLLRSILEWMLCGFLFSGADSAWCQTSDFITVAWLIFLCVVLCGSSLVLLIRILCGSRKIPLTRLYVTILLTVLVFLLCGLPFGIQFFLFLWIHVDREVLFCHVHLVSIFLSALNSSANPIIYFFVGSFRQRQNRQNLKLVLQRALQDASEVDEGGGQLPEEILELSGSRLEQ
In the case of `CCCN(CCC)C(=O)C1c2ccccc2Oc2ccccc21`, the B-score is reported as “inactive”.
With `Cn1c(S(=O)(=O)O)nc2ccccc21` the B-score was “inactive”.
`O=C(c1cc2c(s1)CCC2)N1CCN(c2ccccc2)CC1` was tested, and the B-score was “inactive”.
For `COC(=O)[C@]1(S(=O)(=O)c2ccccc2)C[C@@H]2ON=C(c3ccc(OC)cc3)[C@@H]2C1`, the B-score was “inactive”.
With `O=C(CCc1[nH]c2ccccc2c1Sc1ccccc1)N(CCO)CCO` the B-score was “inactive”.
`CCC(=O)NC(=Nc1nc2ccccc2s1)NC(=O)CC` was tested, and the B-score was “inactive”.
With `CC(OC(=O)CNS(=O)(=O)/C=C/c1ccccc1)C(=O)Nc1ccc(S(=O)(=O)N2CCCC2)cc1` (stereo unspecified) the B-score was “inactive”.
`Cc1cccc(C(=O)OCC(=O)Nc2ccc(F)cc2)c1` was tested, and the B-score was “inactive”.
For `CC(C)CNc1ncnc2c1cnn2Cc1ccc(Cl)cc1`, the B-score was 7.42 (active).
In the case of `Cc1ccc(N/C(N)=N/c2nc(C(F)(F)F)cc(C(F)(F)F)n2)cc1`, the B-score is reported as 38.3 (active).
`Cc1ccnc(NC(=O)C(C)N2C(=O)c3ccccc3C2=O)c1` (stereo unspecified) was tested, and the B-score was 7.9 (active).
`COC1(C2=NCCN2)COc2ccccc2O1` (stereo unspecified) was tested, and the B-score was “inactive”.
With `O=C(c1ccc(OC2CCN(C/C=C/c3ccc(F)cc3)CC2)cc1)N1CCCCC1` the B-score was “inactive”.
With `O=C(COC(=O)c1ccccc1Br)Nc1nnc(-c2ccccc2)o1` the B-score was “inactive”.
With `Nc1ccc(Oc2ccc(Cl)cc2)cc1` the B-score was 6.95 (active).
`C/C(=N\Nc1ncc(Cl)cc1Cl)c1ccc(S(=O)(=O)NCc2ccco2)cc1` was tested, and the B-score was “inactive”.
`Cc1c(C(=O)N2CCN(c3ccc(F)cc3)CC2)oc2c1C(=O)CCC2` was tested, and the B-score was 7.4 (active).
`C#CCOCCOCCOCCNc1nc(N2CCN(C(=O)CCCCCCCCCCNC(=O)[C@H](CCCCN)n3cc(C)nn3)CC2)nc(N2CCN(C(=O)CCCCCCCCCCNC(=O)[C@H](CO)n3cc(CCCSC)nn3)CC2)n1` was tested, and the B-score was “inactive”.
For `Cc1c(CC(=O)NCCCCCC(=O)O)c(=O)oc2cc3occ(-c4ccccc4)c3cc12`, the B-score was “inactive”.
`Cc1ccc([C@@H]2CC=C(C(=O)O)[C@H](c3cccc(Cl)c3)N2S(=O)(=O)c2ccc(C)cc2)cc1` was tested, and the B-score was “inactive”.
For `O=C1CCC(Cc2ccccc2)N1` (stereo unspecified), the B-score was “inactive”.
With `CSc1nc(C)nc2c1c(=O)n(C)c(=O)n2C` the B-score was “inactive”.
For `COc1ccc(OC)c(-c2c(=O)n(OCc3ccccc3Br)c3ccccc3[n+]2[O-])c1`, the B-score was “inactive”.
With `Cc1ccc(C)c(N2CCN(S(=O)(=O)c3c(C)[nH]c(C)c3C(=O)N3CCCC3)CC2)c1` the B-score was “inactive”.
In the case of `Cc1ccc2c(c1)C1CN(C)CCC1N2S(=O)(=O)c1ccc(Oc2ccc([N+](=O)[O-])cc2)cc1` (stereo unspecified), the B-score is reported as “inactive”.
With `Cc1cc(NC(=O)COC(=O)COc2ccc(Cl)cc2C)c([N+](=O)[O-])cc1C` the B-score was “inactive”.
In the case of `CCn1nccc1C(=O)Nc1ccc(S(=O)(=O)NC23CC4CC(CC(C4)C2)C3)cc1`, the B-score is reported as “inactive”.
`CCOCc1nnc(NC(=O)CCS(=O)(=O)Cc2ccccc2)s1` was tested, and the B-score was “inactive”.
`Cc1ccc(-n2[nH]c(C)c(/C=N/N3C(=O)c4cccc5cccc(c45)C3=O)c2=O)cc1` was tested, and the B-score was “inactive”.
In the case of `CCOC(=O)N1CCN(C(=O)COCc2cc(-c3ccc4c(c3)OCO4)on2)CC1`, the B-score is reported as 6.93 (active).
For `Cc1cccc(N2CCN(C(=O)COCc3cc(-c4ccc5c(c4)OCO5)on3)CC2)c1C`, the B-score was “inactive”.
